Source: PubChem (National Center for Advancing Translational Sciences (NCATS))
ALDH1A1 inh = blocks purified human ALDH1A1 activity; 220,000 compounds, 7.3% hits; Potency, µM (highest dose often 75.3 µM), without a hit: at the highest dose activity, negative = inhibition, most hits filed as inhibitors; Purified ALDH1A1, NADH fluorescence, propionaldehyde substrate; P00352; AID 1030; active means well fitted inhibition curve with a large enough effect, not every such curve was filed as active; inconclusive means small, poorly fitted or top-dose-only effect, or another doubt; inactive means no such curve, though single readings can be large or run the other way;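 further: potency means the concentration at half of the fitted maximal effect; plate controls were no enzyme wells and a reference inhibitor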
GLA inh pH 4.5 = alpha-galactosidase A (human) inhibition, pH 4.5; P06280; purified enzyme, 4-MU-alpha-Gal fluorescence, pH 4.5; activity change, negative = inhibition, % at 105 µM; 230,000 tested, under 10 active; AID 1467;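 further: 0% = full activity with enzyme and -100% = basal without enzyme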
Target sequence (P06280 whole entry, looked up): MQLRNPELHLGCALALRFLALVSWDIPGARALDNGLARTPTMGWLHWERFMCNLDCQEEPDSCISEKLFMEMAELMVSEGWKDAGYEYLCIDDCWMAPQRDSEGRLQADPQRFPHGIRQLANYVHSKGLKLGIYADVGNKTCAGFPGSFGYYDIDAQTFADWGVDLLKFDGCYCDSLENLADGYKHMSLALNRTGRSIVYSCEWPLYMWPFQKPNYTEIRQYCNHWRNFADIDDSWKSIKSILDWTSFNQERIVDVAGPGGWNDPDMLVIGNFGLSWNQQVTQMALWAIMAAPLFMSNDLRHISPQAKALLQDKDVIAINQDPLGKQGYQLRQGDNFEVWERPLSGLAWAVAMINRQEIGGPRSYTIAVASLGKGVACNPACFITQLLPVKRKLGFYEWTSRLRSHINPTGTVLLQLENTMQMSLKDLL
HPGD block = HPGD (human) dehydrogenase inhibition | P15428 | 150,000 compounds, 4.3% hits | AID 894 | Potency, µM, without a hit: at the highest dose activity change, negative = inhibition, actives largely listed as inhibitors | purified HPGD, NADH fluorescence kinetic, PGE2 substrate; active means well fitted inhibition curve with a large enough effect, not every such curve was filed as active; inconclusive means small, poorly fitted or top-dose-only effect, or another doubt; inactive means no such curve, though single readings can be large or run the other way; further: potency means the concentration at half of the fitted maximal effect
Target sequence (P15428 whole entry, looked up): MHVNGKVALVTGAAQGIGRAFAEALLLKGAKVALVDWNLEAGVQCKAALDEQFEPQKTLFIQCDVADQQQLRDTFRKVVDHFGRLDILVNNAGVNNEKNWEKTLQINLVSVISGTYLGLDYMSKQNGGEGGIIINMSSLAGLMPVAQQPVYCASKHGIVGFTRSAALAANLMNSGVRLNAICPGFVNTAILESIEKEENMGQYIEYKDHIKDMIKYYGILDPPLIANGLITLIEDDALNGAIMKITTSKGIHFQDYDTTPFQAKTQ
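NADH formation kinetics: reaction with 30 uM PGE2 and 1 mM NAD+ (final), 20 nM enzyme, Tris-HCl pH 8 with Tween 20, after 15 min compound preincubation at room temperature. Fluorescence change, last versus first of five reads.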
12-hLO inh = blocks human 12-lipoxygenase activity | P18054 | purified 12-hLO, xylenol orange hydroperoxide absorbance | Potency, µM (series often up to 57.1 µM), for the others: top-dose activity change, negative = inhibition, usual class: inhibitors | 150,000 compounds, 0.12% hits | AID 1452; further: potency means the concentration at half of the fitted maximal effect; nearly all actives have a fitted effect of over 55% in size
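Lipoxygenase turnover measured by absorbance at 573 and 405 nm after Fe-XO development. Human 12hLO 150 nM, arachidonate 40 uM, pH 7.0 Hepes buffer with detergent; 15 min compound preincubation, 30 min reaction.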
GLA spleen mod = alpha-galactosidase A (human) modulation; P06280; Potency, µM (series often up to 80 µM), for inactives: top-dose activity change, negative = inhibition, actives largely listed as inhibitors; 240,000 compounds, 0.008% hits; human spleen homogenate, 4MU-alpha-Gal fluorescence, 40 min;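 further: potency means the concentration at half of the fitted maximal effect; 0% = enzyme with vehicle and -100% = no enzyme basal signal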
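Fluorogenic readout (Ex 365/Em 440 nm) of 4-methylumbelliferone released from 1 mM 4-MU-alpha-galactoside by spleen homogenate, 40 min at 37C, pH 5.0. Data normalized to no-enzyme and enzyme controls; Hill-equation AC50 from compound titrations.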
PNC assembly inh = blocks assembly of the perinucleolar compartment. PC3M PTB-GFP, PNC prevalence imaging, 16 h; active compounds read low. activity change (PNC), negative = inhibition, % at 10 µM. 140,000 compounds, 3.1% hits. AID 2417;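 active means readout at or below -70, meaning at least 70% loss of cells showing the perinucleolar compartment, a nuclear body marking cancer cells; inconclusive means readout between -30 and a set limit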;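 further: plate controls were DMSO wells for no effect and camptothecin positive control wells for full effect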
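Read-out is percentage of cells bearing a perinucleolar compartment, from automated 20x imaging of fixed, Hoechst-stained PC3M PTB-GFP cells. Cells were seeded 4 h, then exposed 16 h to compound (23 nl of library stock) in duplicate plates.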
* = called active by the depositor; u = inconclusive; x = not tested or not shown; [ ] = remark or other dose. Shown are actives, neighbours in structure and some others; about 10% of the full set was active somewhere. Unless noted, the call rests on the fitted dose curve; in most records, active means well fitted curve in the direction sought with a large enough effect; inconclusive means small, poorly fitted or top-dose-only effect, or another doubt; inactive means no such curve, though single readings can be large; an effect the other way counts as inactive or inconclusive. Unless noted, on the % scale 0 is the no-effect control and ±100 the full control effect.

SMILES	ALDH1A1 inh	GLA inh pH 4.5	HPGD block	12-hLO inh	GLA spleen mod	PNC assembly inh
CN(C)CCNS(=O)(=O)N(C)C	u	x	-4%	2%[11.4 µM]	x	x
CCc1c(C(=O)NC2CCCC2)csc1C	-2%	5	14µM*	-5%	-1%	-99*
Cc1noc(/C=C/c2ccco2)c1S(=O)(=O)N1CCC(C(=O)N2CCc3ccccc3C2)CC1	u	-6	20µM*	-12%	-3%	36
O=C(CCC(=O)c1cccs1)c1cccs1	28µM*	x	-28%	1%	-5%	-6
COc1cccc(NC(=O)CSc2nnc(Cc3cccs3)n2-c2ccc(C)cc2)c1	3µM*	-7	-15%	-22%	3%	-2
O=C(CCCN1C(=O)/C(=C/c2cccs2)SC1=S)Nc1ccccn1	-18%	-1	x	x	-13%	x
CCOC(=O)N1CCN(S(=O)(=O)c2ccc3c(c2)oc(=O)n3C)CC1	-1%	9	2%	-2%	-12%	-80*
S=c1nc[nH]c2c1ncn2C1CCCO1 (configuration not stated)	13µM*	-1	x	x	0%	x
Cc1[nH][nH]c(=O)c1C(c1c(C)[nH][nH]c1=O)c1cn(Cc2ccc(F)cc2)c2ccccc12	1.4µM*	-5	-6%	0%	-3%	-29
CCOc1ccc(-n2nnnc2-c2nc3ccccc3s2)cc1	-14%	14	11%	1%	8%	-21
Nc1nc(CSc2nnnn2-c2ccccc2)nc(N2CCCc3ccccc32)n1	2.8µM*	-1	u	-4%	7%	u
Cc1nc2ccccn2c1-c1csc(NCc2ccco2)n1	22µM*	4	u	-4%	-11%	15
O=C(CCn1c(=O)c2ccccc2n(Cc2ccccc2)c1=O)NCc1ccc2c(c1)OCO2	2%	3	-5%	8%	11%	-1
Cc1ccc2nc(NC(=O)CSc3nnc(C)c(=O)n3N)sc2c1	u	4	-4%	-1%	-1%	14
Cc1cc(C(=O)N2CCC(C)CC2)on1	x	-3	x	x	9%	x
CO[C@@H]1COC(=O)[C@H](COCc2ccccc2)NC(=O)C/C=C\[C@@H](C)[C@H](OC)COC(=O)[C@@H](C)NC(=O)C/C=C\[C@H]1C	3%[13.5 µM]	x	x	x	10%[17.5 µM]	x
COc1cc(C2CC(=O)c3c([nH]c(C(=O)OCCOC(C)C)c3C)C2)cc(OC)c1OC (configuration not stated)	u	-2	-5%	-4%	3%	16
COc1ccc(Oc2cc(C)nc(Cl)n2)nn1	8.9µM*	7	x	x	0%	x
O=C(NNC(=S)Nc1ccccc1)c1ccncc1	u	4	-11%	2%	-3%	-12
S=c1[nH]c2ccc(Cl)cc2[nH]1	8.9µM*	-2	10µM*	-6%	-10%	5
O=[N+]([O-])c1cc2c(cc1/C=N/NS(=O)(=O)c1ccc(Br)cc1)OCO2	3.2µM*	-1	x	x	4%	x
O=C(Nc1cc(Cl)ccc1N1CCCCC1)c1cccs1	-6%	6	-13%	3%	0%	-88*
CCc1nnc(NC(=O)c2cccc(S(=O)(=O)N(C)c3ccccc3)c2)s1	-26%	0	28µM*	-1%	-5%	21
COc1cccc(C(=O)N/N=C(\CC(C)C)c2ccccc2)c1	2%	1	-6%	3%	-4%	u
COc1ccc(N=C2SC(CC(=O)Nc3ccccc3F)C(=O)N2Cc2ccco2)cc1 (configuration not stated)	2.5µM*	-9	-8%	-2%	3%	-3
SMILES	ALDH1A1 inh	GLA inh pH 4.5	HPGD block	12-hLO inh	GLA spleen mod	PNC assembly inh
C=CCN(C(C(=O)OC)C(C)C)S(=O)(=O)CCl (configuration not stated)	x	x	x	x	4%	x
CC(C)=CCC/C(C)=C/CO/N=C1/C[C@@H](O)[C@@H](O)[C@@H]2[C@@H]3C(=O)N(c4cccc(Oc5ccccc5)c4)C(=O)[C@H]3CC[C@H]12	2%[13.5 µM]	x	x	x	8%[17.5 µM]	x
O=C(C1=C[C@@H]2[C@H]3C(=O)N(c4ccc(Cl)cc4)C(=O)[C@H]3[C@@H](C(=O)c3ccc(Cl)cc3)N2C=C1)c1ccccc1	14µM*	-11	32µM*	-17%	4%	18
Nc1ccc(C(=O)Oc2ccccc2)c(O)c1	1%	-5	-20%	-11%	0%	x
Cc1ccc(Cn2nnc3c(=O)[nH]c(C4CCCN(C(=O)Nc5ccc(F)cc5)C4)nc32)cc1 (configuration not stated)	4%	2	x	-8%	-5%	-12
COC(OC)c1nc(SCC(=O)Nc2cccc(Cl)c2)ncc1C(=O)O	28µM*	3	x	x	-10%	x
Cc1ccccc1NC(=O)CC1S/C(=N/c2nccs2)N(C)C1=O (configuration not stated)	-3%	6	1%	-2%	1%	41
O=C(C(=O)N1CCCc2ccccc21)N1CCCc2ccccc21	0%	6	0%	-4%	0%	u
Cc1noc(C)c1-c1nccc(NCc2cccnc2)n1	-1%	-9	-9%	-2%	7%	x
CCC(C)n1c(-c2cccc(S(=O)(=O)N(CC)CC)c2)n[nH]c1=S (configuration not stated)	13µM*	-10	x	x	5%	x
c1nc2nc(Nc3ccc(N4CCOCC4)cc3)nc(NC3CCCCC3)c2[nH]1	x	x	x	x	10%	x
COc1ccc2c(Cl)cc(NC(=S)Nc3ccccc3)nc2c1	-6%[13.5 µM]	x	-13%	1%[11.4 µM]	x	x
CCCC[P+](CCCC)(CCCC)Cc1ccc(NC(=O)[C@@H](Cc2ccc3ccccc3c2)NC(=NC2CCCCC2)NC2CCCCC2)cc1	-1%	-10	-9%	-14%	0%	x
Cc1cccc(NC(=S)NNC(=O)COc2ccc(Cl)cc2Cl)c1	6.3µM*	-11	u	u	5%	65
CCOc1ccc(C(=O)NCc2ccco2)cc1	u	8	28µM*	2%	9%	10
CCOC(=O)N1CCN(c2c(NCCOC)c(=O)c2=O)CC1	32µM*	-19	-15%	-7%	13%	-25
